High-throughput results deposited in PubChem by National Center for Advancing Translational Sciences (NCATS).
Tb PYK inh: qHTS of Trypanosoma Brucei Inhibitors | TbPYK enzyme, Kinase-Glo Plus ATP luminescence, 45 min | pyruvate kinase (Trypanosoma brucei), Q57TT1 | Potency, µM (top dose mostly 76.8 µM), for the others: at the highest dose activity, negative = inhibition, hits mostly inhibitors | actives 0.12% (n = 410,000); also: % is scaled to controls: 0 for no effect and ±100 for the full control effect; nearly all actives have a fitted effect of over 50% in size
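Glycolytic pyruvate kinase of T. brucei was incubated with substrate, test compound and 130 uM ADP for 45 minutes at room temperature. Luminescent Kinase-Glo Plus signal was measured after 10 minutes.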
Sm TGR inh: qHTS Assay for the Inhibitors of Schistosoma Mansoni Peroxiredoxins; Potency, µM (top dose mostly 114 µM), without a hit: top-dose activity change, negative = inhibition, actives largely listed as inhibitors; AID 485364, 2010; Schistosoma mansoni thioredoxin glutathione reductase (TGR), Q962Y6; purified TGR, DTNB reduction, TNB absorbance 405 nm; actives 3% (n = 360,000); also: % is scaled to controls: 0 for no effect and ±100 for the full control effect; nearly all actives have a fitted effect of over 60% in size
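Kinetic colorimetric format: TGR-catalysed, NADPH-driven DTNB reduction monitored via TNB absorbance. Enzyme dispensed at 20 nM; compound exposure 15 min at room temperature before reaction start.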
LmPK inh: qHTS Assay for Inhibitors of Leishmania Mexicana Pyruvate Kinase (LmPK) | Q27686 | purified LmPK, Kinase-Glo ATP luminescence, 1 h | actives 0.37% (n = 290,000) | Potency, µM (highest dose often 57.5 µM), without a hit: at the highest dose activity change, negative = inhibition, most hits filed as inhibitors; also: % is scaled to controls: 0 for no effect and ±100 for the full control effect
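Pyruvate kinase activity monitored as ATP production (luciferase luminescence). Conditions: 0.1 nM enzyme, 0.5 mM PEP, 0.1 mM ADP, 1 h, RT; normalized against uninhibited and no-enzyme wells.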
Giardia FBPA inh-1: qHTS Assay for Inhibitors of Fructose-1,6-bisphosphate Aldolase from Giardia Lamblia; A8B2U2; purified Giardia FBPA; Potency, µM (titrated, usually from 59.6 µM), inactives show at the top dose activity, negative = inhibition, usual class: inhibitors; actives 0.71% (n = 290,000); also: % is scaled to controls: 0 for no effect and ±100 for the full control effect; nearly all actives have a fitted effect of over 55% in size
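Giardia FBPA (40 nM reagent) was preincubated 10 min at RT with compound (up to 57.5 uM final), then substrate plus GAPDH/TPI/NAD/arsenate coupling system with diaphorase/resazurin was added; resorufin fluorescence (525/598 nm) was read after 20 min.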
NS1 function inh: qHTS Assay for Inhibitors of Influenza NS1 Protein Function. Potency, µM (top dose mostly 46.1 µM), for the others: at the top dose activity, positive = more growth. actives 0.4% (n = 270,000); calls by dose curve; also: actives are rising curves; nearly all actives have a fitted effect of over 50% in size
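Read-out: OD600 growth recovery of NS1-expressing budding yeast. Cells grown overnight at 30C in -URA glucose medium, washed, resuspended and diluted 1:100 in 2% galactose assay medium, pH 6.0. Same strain lacking NS1 served as positive control.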
RE007 growth inh: qHTS Assay for Inhibitors of the HIV-1 protein Vpr. S. pombe RE007 Vpr strain, BacTiter-Glo ATP luminescence, 24 h. actives 0.21% (n = 360,000). Potency, µM (series often up to 92.2 µM), without a hit: at the top dose activity change, negative = less growth, most hits filed as inhibitors. AID 651644, 2012; active = well fitted falling curve with a large enough effect; inconclusive = small, poorly fitted or top-dose-only effect; inactive = no such curve, though single readings can be large or run the other way; also: % is scaled to controls: 0 for no effect and ±100 for the full control effect; nearly all actives have a fitted effect of over 50% in size
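Fission yeast strain RE007, carrying one chromosomally integrated HIV-1 vpr copy, was seeded at OD 0.01 in PMG+AL medium with 23 nL pinned compound. After 24 h at 30 °C and 99% humidity, viability was read by BacTiter-Glo luminescence.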
Giardia growth: qHTS Assay for Inhibitors of Fructose-1,6-bisphosphate Aldolase from Giardia Lamblia: Giardia lamblia growth inhibition | AID 2785, 2010 | Potency, µM (series often up to 57.5 µM), for the others: at the highest dose activity change, negative = inhibition, hits mostly inhibitors | Giardia lamblia trophozoite growth inhibition | actives 5% (n = 1,500) | shares compounds with Giardia FBPA inh-1;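 also: trophozoites exposed to compound for 48 h at 37 °C; % is scaled to controls: 0 for no effect and ±100 for the full control effect; nearly all actives have a fitted effect of over 70% in size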
Mammal cell tox: qHTS Assay for Inhibitors of Fructose-1,6-bisphosphate Aldolase from Giardia Lamblia: Mammalian cellular toxicity | mammalian cell viability counter-screen, qHTS | actives 4% (n = 1,500) | shares compounds with Giardia FBPA inh-1 | Potency, µM (top dose mostly 57.5 µM), for the others: at the top dose viability change, negative = toxicity, most hits filed as inhibitors;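 also: Chinese hamster ovary cells used as mammalian cytotoxicity surrogate; viability measured as cellular ATP by luminescence; compound exposure lasted 48 h before reading; % is scaled to controls: 0 for no effect and ±100 for the full control effect; nearly all actives have a fitted effect of over 60% in size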
Giardia FBPA inh-2: qHTS Assay for Inhibitors of Fructose-1,6-bisphosphate Aldolase from Giardia Lamblia: Primary screen confirmation | Potency, µM (titrated, usually from 57.5 µM), for the others: at the highest dose activity change, negative = inhibition, most hits filed as inhibitors | actives 5% (n = 1,500) | purified Giardia aldolase enzyme activity, qHTS | shares compounds with Giardia FBPA inh-1; also: % is scaled to controls: 0 for no effect and ±100 for the full control effect; nearly all actives have a fitted effect of over 45% in size
Rabbit FBPA inh: qHTS Assay for Inhibitors of Fructose-1,6-bisphosphate Aldolase from Giardia Lamblia: Rabbit FBPA Selectivity. shares compounds with Giardia FBPA inh-1. Rabbit muscle FBPA enzyme inhibition, selectivity counter-screen. Potency, µM (doses to about 57.5 µM), inactives show at the highest dose activity, negative = inhibition, usual class: inhibitors. actives 4% (n = 1,500). AID 2794, 2010; also: % is scaled to controls: 0 for no effect and ±100 for the full control effect; nearly all actives have a fitted effect of over 60% in size
Target sequence (P00883 whole entry, looked up): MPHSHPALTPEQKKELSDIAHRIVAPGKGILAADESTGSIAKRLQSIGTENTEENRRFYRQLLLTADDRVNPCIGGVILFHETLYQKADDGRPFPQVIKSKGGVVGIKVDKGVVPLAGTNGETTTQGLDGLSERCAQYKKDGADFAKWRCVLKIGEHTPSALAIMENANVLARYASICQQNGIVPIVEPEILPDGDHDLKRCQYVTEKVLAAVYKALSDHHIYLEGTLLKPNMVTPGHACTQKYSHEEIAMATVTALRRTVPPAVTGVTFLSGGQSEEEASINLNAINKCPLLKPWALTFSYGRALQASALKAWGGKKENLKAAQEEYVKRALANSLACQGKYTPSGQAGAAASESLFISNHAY
GAPDH counter: qHTS Assay for Inhibitors of Fructose-1,6-bisphosphate Aldolase from Giardia Lamblia: Coupling assay counterscreen confirmation | shares compounds with Giardia FBPA inh-1 | GAPDH coupling enzyme counterscreen, biochemical, qHTS | Potency, µM (titrated, usually from 57.5 µM), for the others: top-dose activity change, negative = inhibition, most hits filed as inhibitors | actives 6% (n = 1,500) | AID 2795, 2010; also: % is scaled to controls: 0 for no effect and ±100 for the full control effect; nearly all actives have a fitted effect of over 55% in size
Numbers without * were called inactive; [ ] = remark or other dose. Only some compounds are listed: those with a hit (about 3.5% of all), similar ones and a draw of the others. Unless noted, calls follow the shape of the dose curve; as a rule, active = well fitted curve in the direction sought with a large enough effect; inconclusive = small, poorly fitted or top-dose-only effect, or another doubt; inactive = no such curve, though single readings can be large; an effect the other way counts as inactive or inconclusive. Potency is read from the fitted curve at half-maximal effect.

For COCc1nnc(NC(=O)c2ccc(S(=O)(=O)N3CCOCC3)cc2)o1 the results were Tb PYK inh 6.3%, Sm TGR inh 2.6%, LmPK inh 3.7%, Giardia FBPA inh-1 22.4µM*, NS1 function inh 6.4%, RE007 growth inh -5.5%, Giardia growth inconclusive, Mammal cell tox -3.2%, Giardia FBPA inh-2 3.6%, Rabbit FBPA inh 18.0% and GAPDH counter 4.6%.
`CCOc1ccccc1NC(=O)Cn1c(=O)ccc2cc(S(=O)(=O)N3CCC(C)CC3)ccc21` gave Tb PYK inh 2.0% and Sm TGR inh -6.4%.
`Oc1ccccc1CNc1cccc2cccnc12` gave Tb PYK inh -7.6%, Sm TGR inh -3.0%, LmPK inh -0.7%, Giardia FBPA inh-1 6.29µM*, NS1 function inh 8.5%, RE007 growth inh -15.5%, Giardia growth -27.8%, Mammal cell tox -8.5%, Giardia FBPA inh-2 -20.1%, Rabbit FBPA inh -8.0% and GAPDH counter -1.7%.
O=C(NNC(=O)C12CC3CC(CC(C3)C1)C2)c1ccccn1 was read as Tb PYK inh -1.7%, Sm TGR inh -1.7%, LmPK inh -0.7%, Giardia FBPA inh-1 17.7µM*, NS1 function inh 4.9%, RE007 growth inh inconclusive, Giardia growth inconclusive, Mammal cell tox 31.6µM*, Giardia FBPA inh-2 6.1%, Rabbit FBPA inh 0.4% and GAPDH counter -14.4%.
Screening Cc1ccc2c(=O)cc(C(=O)N(Cc3ccc(C(C)(C)C)cc3)C3CCS(=O)(=O)C3)oc2c1 (stereo not drawn) returned Tb PYK inh 1.7% and Sm TGR inh 5.2%.
Screening C/C(=N/O)c1ccccn1 returned Tb PYK inh -0.9%, Sm TGR inh 56.1%, LmPK inh 4.3%, Giardia FBPA inh-1 3.15µM*, NS1 function inh 1.0%, RE007 growth inh 8.4%, Giardia growth 0.2%[38.3 µM], Mammal cell tox -19.0%, Giardia FBPA inh-2 -20.5%, Rabbit FBPA inh 13.2% and GAPDH counter inconclusive.
